Consider 29 molecules from PubChem BioAssay (NCATS).

Where “and” joins values, the source holds several entries; their conditions need not be identical. Identical values can stand only once. Records with an inconclusive call do not appear. More than one record can exist for a structure, and the calls need not agree. Calls of active or inactive are those of the source. Unless noted, the call rests on the fitted dose curve; in most records, active means well fitted curve in the direction sought with a large enough effect; inconclusive means small, poorly fitted or top-dose-only effect, or another doubt; inactive means no such curve, though single readings can be large; an effect the other way counts as inactive or inconclusive.

For experiment [1], the target named is Calcium and integrin-binding protein 1 (Homo sapiens) (UniProt Q99828). Nature of the experiment: Primary qHTS for Identification of Calcium Integrin Binding Protein 1 (CIB1) Competitor (AID 1508620).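 Further: GST tagged CIB1 binding a fluorescein labelled alphaIIb integrin peptide tracer; top concentration of the series differs between compounds.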 Put shortly:
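CIB1-GST (1 uM final) and compound incubated 15 min at room temperature before adding FITC-alphaIIb peptide tracer (100 nM final). Competition for binding read by fluorescence polarization (ex 480, em 540) after another 15 min at room temperature.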
(In qHTS, concentration-response curves come from the screen itself.)

The nature of experiment [2]: Primary qHTS for small molecule stabilizers of the endoplasmic reticulum resident proteome: Secreted ER Calcium Modulated Protein (SERCaMP) assay (AID 1508630). Put shortly: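 GLuc-SERCaMP-expressing SH-SY5Y cells, pretreated 16 h with compound, are challenged with thapsigargin to empty ER calcium stores; after 4 h, coelenterazine is added directly to the medium and luminescence is imaged.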

Experiment [3] is described as follows: A High-Content qHTS Against Drug Library for the Identification of Small Molecules that Inhibit DYT1 Early Onset Primary Dystonia-Associated Cell Pathology (AID 1645839; calls by dose curve; further: series mostly up to about 46 µM). Put shortly: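 In this high-content image screen, delE TorsinA mislocalization in inducible Flp-In 293 cells is scored as %pathology, with cell count serving as the counterscreen. Compound exposure lasts 48 h under tetracycline induction in reduced-serum medium.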

Experiment [4] is described as follows: Primary qHTS for inhibitors of nuclear receptor binding SET domain protein 2 (NSD2) in an isogenic RCH-ACV NSD2 p.E1099K mutant (9B) (AID 1645876). Further: nearly all actives have a fitted effect of over 70% in size. Further: potency means the concentration at half of the fitted maximal effect.
A short description of experiment [5]: Primary qHTS for inhibitors of nuclear receptor binding SET domain protein 2 (NSD2) in an RCH-ACV wild type WT cells (2C) (AID 1645877). Further: nearly all actives have a fitted effect of over 70% in size. Further: potency means the concentration at half of the fitted maximal effect.
Experiment [6] deals with Cytochrome P450 2D6 (Homo sapiens) (UniProt P10635). Briefly: Cytochrome P450 family 2 subfamily D member 6 (CYP2D6) small molecule antagonists: luciferase biochemical (cell-free) qHTS assay (AID 1645840; active means well fitted curve in the direction sought with a large enough effect in the repeat runs; an effect the other way counts as inactive or inconclusive; further: nearly all actives have a fitted effect of over 55% in size; further: potency means the concentration at half of the fitted maximal effect). Put shortly: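 P450-Glo luminescent screen: recombinant CYP2D6 enzyme–proluciferin substrate mix preincubated with compound 10 min at room temperature, then NADPH regeneration added for 1 h at room temperature. Detection reagent added for 20 min; luciferin light read as relative luminescence units.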
Chain of Cytochrome P450 2D6 (Homo sapiens) (P10635 whole entry, looked up): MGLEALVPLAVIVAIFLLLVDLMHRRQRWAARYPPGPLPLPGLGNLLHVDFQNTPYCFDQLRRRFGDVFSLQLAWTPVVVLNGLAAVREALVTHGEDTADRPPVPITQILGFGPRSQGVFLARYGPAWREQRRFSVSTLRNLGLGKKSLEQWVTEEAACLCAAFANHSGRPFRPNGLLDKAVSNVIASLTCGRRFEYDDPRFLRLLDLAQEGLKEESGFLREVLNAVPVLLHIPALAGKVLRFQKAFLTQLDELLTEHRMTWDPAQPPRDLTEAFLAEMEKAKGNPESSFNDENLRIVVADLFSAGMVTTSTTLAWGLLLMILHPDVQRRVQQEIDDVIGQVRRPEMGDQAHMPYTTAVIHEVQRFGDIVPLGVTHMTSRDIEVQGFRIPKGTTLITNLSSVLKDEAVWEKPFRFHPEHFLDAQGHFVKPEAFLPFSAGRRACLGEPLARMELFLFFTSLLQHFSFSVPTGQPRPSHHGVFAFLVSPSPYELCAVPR

Experiment [7] deals with Cytochrome P450 3A4 (Homo sapiens) (UniProt P08684). Nature of the experiment: Cytochrome P450 family 3 subfamily A member 4 (CYP3A4) small molecule antagonists: luciferase qHTS assay (AID 1645841; active means well fitted curve in the direction sought with a large enough effect in the repeat runs; an effect the other way counts as inactive or inconclusive; further: nearly all actives have a fitted effect of over 45% in size). Put shortly:
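Luminescent CYP3A4 activity readout: compounds plus enzyme-substrate mix 10 min at room temperature, reaction started with NADPH regenerating system for 1 h, stopped with detection reagent, read after 20 min. Ketoconazole served as control.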

The target of experiment [8] is Cytochrome P450 2C9 (Homo sapiens) (UniProt P11712). Nature of the experiment: Cytochrome P450 family 2 subfamily C member 9 (CYP2C9) small molecule antagonists: luciferase biochemical (cell-free) qHTS assay (AID 1645842; active means well fitted curve in the direction sought with a large enough effect in the repeat runs; an effect the other way counts as inactive or inconclusive; further: nearly all actives have a fitted effect of over 55% in size; further: potency means the concentration at half of the fitted maximal effect). Put shortly:
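Luminescence, after 20 min with luciferin detection reagent, reflected CYP2C9 turnover during a 1 h NADPH-driven reaction at 37C. Enzyme-substrate mix contained 0.4% bovine serum albumin and was preincubated with compound 10 min at room temperature.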

The target in experiment [9] is N-terminal Xaa-Pro-Lys N-methyltransferase 1 (Homo sapiens) (UniProt Q9BV86). Briefly: Confirmatory qHTS for Inhibitors of N-terminal methyltransferase 1 (NTMT1): MTaseGlo Assay (AID 1645874).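 Further: luminescence from SAH made as NTMT1 methylates SPKRIA peptide using SAM; series mostly up to about 100 µM; nearly all actives have a fitted effect of over 65% in size.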 Put shortly:
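NTMT1 (125 nM) preincubated 15 min with compound and 100 uM SAM, then 1 uM SPKRIA peptide added for 30 min at room temperature. SAH detected by MTase-Glo luminescence; normalized to no-enzyme and DMSO controls, fitted to 4-parameter Hill.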

In experiment [10] the target is Papain (Carica papaya) (UniProt P00784). Nature of the experiment: Primary qHTS assay for inhibitors of the protease papain (AID 1645873).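 Further: papain turnover of Z-FR-AMC read as the AMC fluorescence gain over 10 min; series mostly up to about 50 µM.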
Chain of Papain (Carica papaya) (P00784 whole entry, looked up): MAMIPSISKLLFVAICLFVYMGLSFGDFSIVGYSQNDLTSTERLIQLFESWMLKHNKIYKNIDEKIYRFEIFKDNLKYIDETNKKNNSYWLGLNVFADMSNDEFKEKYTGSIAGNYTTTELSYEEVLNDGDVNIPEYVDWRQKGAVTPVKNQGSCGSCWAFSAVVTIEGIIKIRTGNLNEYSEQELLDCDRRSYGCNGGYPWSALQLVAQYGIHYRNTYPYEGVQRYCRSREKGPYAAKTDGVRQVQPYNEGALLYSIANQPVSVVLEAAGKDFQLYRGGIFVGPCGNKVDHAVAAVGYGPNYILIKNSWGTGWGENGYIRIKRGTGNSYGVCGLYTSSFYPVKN

Chain of Cytochrome P450 2C9 (Homo sapiens) (P11712 whole entry, looked up): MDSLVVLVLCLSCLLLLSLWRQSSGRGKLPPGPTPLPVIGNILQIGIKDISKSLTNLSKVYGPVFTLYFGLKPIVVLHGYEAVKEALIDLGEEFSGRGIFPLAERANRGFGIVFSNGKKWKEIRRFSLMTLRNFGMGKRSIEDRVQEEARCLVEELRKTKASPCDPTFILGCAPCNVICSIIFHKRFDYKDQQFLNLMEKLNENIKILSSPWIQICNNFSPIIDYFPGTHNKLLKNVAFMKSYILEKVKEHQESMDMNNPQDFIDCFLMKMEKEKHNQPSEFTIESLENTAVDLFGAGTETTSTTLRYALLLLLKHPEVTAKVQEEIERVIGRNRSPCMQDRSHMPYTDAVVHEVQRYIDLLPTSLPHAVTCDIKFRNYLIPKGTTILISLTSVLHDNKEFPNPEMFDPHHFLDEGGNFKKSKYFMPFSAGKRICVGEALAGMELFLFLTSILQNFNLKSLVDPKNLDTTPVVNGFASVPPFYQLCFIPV
Chain of Calcium and integrin-binding protein 1 (Homo sapiens) (Q99828 whole entry, looked up): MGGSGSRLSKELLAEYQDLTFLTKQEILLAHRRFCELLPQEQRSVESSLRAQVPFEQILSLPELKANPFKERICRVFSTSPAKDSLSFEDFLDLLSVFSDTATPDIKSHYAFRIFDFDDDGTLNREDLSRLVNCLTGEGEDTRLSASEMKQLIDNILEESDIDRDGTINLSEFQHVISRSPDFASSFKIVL
Chain of Cytochrome P450 3A4 (Homo sapiens) (P08684 whole entry, looked up): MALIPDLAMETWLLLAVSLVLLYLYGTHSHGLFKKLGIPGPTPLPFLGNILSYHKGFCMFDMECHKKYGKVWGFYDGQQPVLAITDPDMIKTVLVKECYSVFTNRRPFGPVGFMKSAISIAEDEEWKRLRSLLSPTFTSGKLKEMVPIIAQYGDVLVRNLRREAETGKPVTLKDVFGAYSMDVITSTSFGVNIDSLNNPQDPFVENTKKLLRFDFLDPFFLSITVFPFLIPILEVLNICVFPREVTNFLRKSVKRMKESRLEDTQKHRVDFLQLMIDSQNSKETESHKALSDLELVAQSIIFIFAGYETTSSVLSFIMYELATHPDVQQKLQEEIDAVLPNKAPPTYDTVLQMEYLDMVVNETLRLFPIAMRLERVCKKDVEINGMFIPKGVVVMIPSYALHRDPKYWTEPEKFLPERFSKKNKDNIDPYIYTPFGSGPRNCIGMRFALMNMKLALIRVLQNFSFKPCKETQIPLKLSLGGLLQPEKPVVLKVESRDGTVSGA
Chain of N-terminal Xaa-Pro-Lys N-methyltransferase 1 (Homo sapiens) (Q9BV86 whole entry, looked up): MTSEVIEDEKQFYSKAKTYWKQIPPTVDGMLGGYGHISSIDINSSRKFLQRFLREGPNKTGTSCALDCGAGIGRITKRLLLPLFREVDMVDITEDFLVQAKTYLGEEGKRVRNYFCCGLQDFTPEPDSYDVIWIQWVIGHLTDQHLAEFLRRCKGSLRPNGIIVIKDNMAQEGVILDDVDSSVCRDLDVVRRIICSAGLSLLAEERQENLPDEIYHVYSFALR

Regarding `COc1cc(NS(=O)(=O)c2ccc(N)cc2)nc(OC)n1`, the outcome in experiment [1] was inactive. Besides, the Potency entry in experiment [2], in experiment [3], in experiment [4] and in experiment [5] was “inactive” in each case.
Turning to `CNC1CCCN(c2c(F)cc3c(=O)c(C(=O)O)cn(C4CC4)c3c2OC)C1` (stereo not given), the outcome in [1] and in [7] was inactive. Moreover, the Potency result in experiment [3], in experiment [6], in experiment [8], in experiment [4] and in experiment [5] was “inactive” in each case.
Turning to `O[C@@H](CNC[C@H](O)[C@H]1CCc2cc(F)ccc2O1)[C@@H]1CCc2cc(F)ccc2O1`, the result in experiment [1] was inactive. Also, the Potency result in experiment [2] and in experiment [8] was “inactive” throughout. Also, the Potency is 0.0389 µM (active) in experiment [6], 11.9 µM (active) in [4] and 11.9 µM (active) in [5].
Turning to `CCN[C@H]1C[C@H](C)S(=O)(=O)c2sc(S(N)(=O)=O)cc21`, in [1], the outcome was inactive. Besides, the Potency result in [3], in experiment [6], in experiment [8], in [4] and in [5] was “inactive” in each case.
In the case of `O=C(O)c1cccnc1`, in experiment [1], the result was inactive. For the same molecule, the Potency entry in experiment [2], in experiment [3], in experiment [4] and in [5] was “inactive” in each case.
For the molecule `CNC(=O)c1cc(Oc2ccc(NC(=O)Nc3ccc(Cl)c(C(F)(F)F)c3)cc2)ccn1`, the result in [1] was inactive. For the same molecule, the Potency result in experiment [2] is “inactive”. The Potency was 19.5 µM (active) in [8]; 9.34 µM (active) and 21.1 µM (active) and 5.15 µM (active) in [4]; 7.42 µM (active) and 5.15 µM (active) in [5].
As for `COc1ccc(C(=O)CC(=O)c2ccc(C(C)(C)C)cc2)cc1`, the outcome in [1] was inactive. Also, the Potency entry in experiment [3], in experiment [6], in experiment [8], in [4] and in experiment [5] was “inactive” in each case.
With `CO[C@@]12[C@H](COC(N)=O)C3=C(C(=O)C(C)=C(N)C3=O)N1C[C@@H]1N[C@@H]12`, the outcome in experiment [1] was inactive. For the same molecule, the Potency result in [2], in experiment [8], in [4] and in experiment [5] was “inactive” in each case. For the same molecule, the Potency in [6] is 12.3 µM (active).
On to `CCN(C)C(=O)Oc1cccc([C@H](C)N(C)C)c1`, for which, in experiment [1], the result was inactive. The Potency result in [2], in experiment [3], in experiment [4] and in experiment [5] was “inactive” in each case.
For the molecule `Nc1nc(=S)c2[nH]cnc2[nH]1`, the result in experiment [1] was inactive. Also, the Potency result in experiment [2] and in [9] was “inactive” in each case. Besides, the Potency in [8] was 15.5 µM (active); in [4], 750 nM (active) and 833 nM (active); in [5], 1.06 µM (active) and 742 nM (active).
Regarding `COC(=O)Nc1nc2ccc(S(=O)c3ccccc3)cc2[nH]1` (stereo not given), the result in experiment [1] was inactive. In addition, the Potency entry in experiment [2] and in experiment [8] was “inactive” in each case. The Potency is 10.5 µM (active) and 596 nM (active) in experiment [4]; 7.42 µM (active) and 335 nM (active) in experiment [5].
As to `CC(=O)Oc1ccccc1C(=O)Nc1ncc([N+](=O)[O-])s1`, the outcome in [1] was inactive. The Potency result in experiment [2], in experiment [4] and in experiment [5] was “inactive” in each case. The figures for the Potency in experiment [6] and in experiment [8] were 8.71 µM (active) and 2.75 µM (active), respectively.
As for `CC[C@H](C)C(=O)O[C@H]1C[C@@H](C)C=C2C=C[C@H](C)[C@H](CC[C@@H]3C[C@@H](O)CC(=O)O3)[C@H]21`, the result in experiment [1] was inactive. Moreover, the Potency result in [2] and in [3] was “inactive” each time. Further, the Potency is 16.8 µM (active) and 10.5 µM (active) in experiment [4]; 8.33 µM (active) in experiment [5].
Regarding `COc1nc(N)nc2c1ncn2[C@@H]1O[C@H](CO)[C@@H](O)[C@@H]1O`, the outcome in [1] was inactive. The Potency entry in experiment [2], in experiment [3] and in experiment [8] was “inactive” in each case. Also, the values for the Potency in [4] and in [5] were 5.31 µM (active) and 6.68 µM (active), respectively.
For `CN(C)c1ccc(C(=C2C=CC(=[N+](C)C)C=C2)c2ccc(N(C)C)cc2)cc1`, in [1], the outcome was inactive. In addition, in experiment [2], the Potency result was “inactive”. Also, the Potency in [6] was 3.09 µM (active); in experiment [4] it was 33.5 nM (active) and 296 nM (active); in experiment [5], 42.2 nM (active) and 263 nM (active).
As to `Cc1cccc(Nc2ccncc2S(=O)(=O)NC(=O)NC(C)C)c1`, in experiment [1], the result was inactive. In addition, the Potency entry in experiment [2], in experiment [3], in experiment [4] and in experiment [5] was “inactive” in each case.
As for `O=c1oc2c(O)c(O)cc3c(=O)oc4c(O)c(O)cc1c4c23`, the result in [1] was inactive. Further, the Potency result in experiment [2], in [3], in experiment [8] and in experiment [5] was “inactive” throughout.
As to `CCCOc1ccc(C(=O)OCCN(CC)CC)cc1N`, the outcome in [1] was inactive. The Potency result in [2], in experiment [3], in experiment [8], in experiment [4] and in [5] was “inactive” throughout.
As to `COC(c1ccccc1)(c1ccccc1)[C@H](Oc1nc(C)cc(C)n1)C(=O)O`, the outcome in experiment [1] was inactive. The Potency result in [3], in experiment [6], in experiment [8], in experiment [4] and in experiment [5] was “inactive” throughout.
Take `CCCCOc1ccc(CC(=O)NO)cc1`: the outcome in experiment [1] was inactive. For the same molecule, the Potency entry in experiment [2] is “inactive”. The Potency in experiment [8] is 17.4 µM (active); in [4], “inactive and 16.6 µM (active)”; in [5], “inactive and 16.6 µM (active)”.
Turning to `COc1ncnc(NS(=O)(=O)c2ccc(N)cc2)c1OC`, in [1], the outcome was inactive. In addition, the Potency result in experiment [3], in experiment [6], in experiment [8], in experiment [4] and in experiment [5] was “inactive” throughout.
For the molecule `NC(=O)N1c2ccccc2CC(=O)c2ccccc21`, the outcome in experiment [1] was inactive. Further, the Potency result in [2] and in experiment [8] was “inactive” each time.
Consider `NCCCC(O)(P(=O)(O)O)P(=O)(O)O`, for which the result in experiment [1] was inactive. Also, in [3], the Potency entry is “inactive”.
Turning to `COc1ccc2cc3[n+](cc2c1OC)CCc1cc2c(cc1-3)OCO2`, the outcome in experiment [1] was inactive. For the same molecule, the Potency entry in experiment [3] and in experiment [8] was “inactive” each time. Further, the Potency is 1.55 µM (active) in experiment [6]; 11.9 µM (active) and 5.9 µM (active) in experiment [4]; 11.9 µM (active) and 3.32 µM (active) in [5].
As to `COc1cc(NCc2ccc3nc(N)nc(N)c3c2C)cc(OC)c1OC`, the outcome in [1] was inactive. Besides, the Potency result in experiment [2] and in experiment [3] was “inactive” throughout. The Potency was 12.3 µM (active) in [8]; 13.3 nM (active) and 1.05 µM (active) in experiment [4]; 15 nM (active) and 1.18 µM (active) in experiment [5].
As for `Cc1ccc(S(=O)(=O)N[C@@H](Cc2ccccc2)C(=O)CCl)cc1`, the outcome in experiment [1] was inactive. For the same molecule, the Potency entry in experiment [2] and in [10] was “inactive” each time. Also, the Potency in experiment [4] was 13.2 µM (active); in [5], 11.8 µM (active).
For the molecule `COc1ccc(-c2ccc3cc(C(=O)O)ccc3c2)cc1C12CC3CC(CC(C3)C1)C2`, the outcome in experiment [1] was inactive. Moreover, the Potency result in [2], in experiment [6], in experiment [8], in experiment [4] and in experiment [5] was “inactive” throughout.
Take `CC(=O)CC(c1ccccc1)c1c(O)c2ccccc2oc1=O` (stereo not given): the result in experiment [1] was inactive. In addition, the Potency result in experiment [2], in [3], in experiment [4] and in [5] was “inactive” in each case.
For `CC1=NN(c2ccccc2)C(=O)C1`, in experiment [1], the result was inactive. In addition, the Potency result in experiment [2], in [3], in [4] and in experiment [5] was “inactive” in each case.
